The source of these data is PubChem BioAssay (EPA / NIEHS).

A word on the AC50: it is the concentration at which the activity in the assay is half-maximal.

Active and inactive are the calls of the source. Rule for the calls: active = hit-call score of the fitted dose curve at least 0.9, where 1 is the maximum; inactive = score below 0.9.

Read-out in one experiment: ABC Transporter (ABCC3), ABCC3 (gene 8714)
Put plainly: LTEA_HepaRG_ABCC3: Life Technologies and Expression Analysis (LTEA) Assay for ABC Transporter (ABCC3) using HepaRG (AID 2283462). Particulars: mRNA level, 48 h; actives raise or lower the signal. The gist of the method:
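Differentiated human HepaRG cells exposed 48 h in serum-free induction medium, 0.5% DMSO vehicle, 8-point half-log series to 100 uM in duplicate. ABCC3 mRNA by qRT-PCR, normalised to ACTB, GAPDH, POLR2A; bidirectional fit vs DMSO.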
Turning to `COc1ccc2c(c1)c(CC(=O)O)c(C)n2C(=O)c1ccc(Cl)cc1`, the compound was classed as inactive.

On to `CNCc1cc(F)ccc1Oc1ccc(Cl)c(Cl)c1`, for which the outcome was inactive. With `C[Si]1(C)O[Si](C)(C)O[Si](C)(C)O[Si](C)(C)O1`, the call was inactive. For `COCCOCCOC`, the call was inactive. The same measure, in the same setting: with `COC(=O)c1ccc(O)cc1` the entry was “inactive”; with `O=C(O)CCCCC(=O)O`, “inactive”; with `Cc1cc(=O)[nH]c(=S)[nH]1`, “inactive”. For the compound `Cc1nc(-c2ccc3c(c2)CCN(CCC2CCC(NC(=O)/C=C/c4ccc(F)cc4)CC2)CC3)no1` (stereo unspecified), the compound was called inactive.

Regarding `CC1=C(/C=C/C(C)=C/C=C/C(C)=C/CO)C(C)(C)CCC1`, the compound was called inactive. Same read-out and setting: with `CC(=O)OC/C=C(\C)CCC=C(C)C` the entry was “inactive”; with `COc1ccc(C)cc1N`, “inactive”; with `OC[C@@H](O)[C@@H](O)[C@H](O)[C@H](O)CO`, “inactive”. Consider `NS(=O)(=O)c1cc2c(cc1Cl)NCNS2(=O)=O`, for which the result was inactive. As to `NCCO`, the outcome was inactive. With `COc1ccc(S(=O)(=O)N2C(=O)[C@@](c3ccccc3OC)(N3C[C@H](O)C[C@H]3C(=O)N(C)C)c3cc(Cl)ccc32)c(OC)c1`, the AC50 is 50 µM (active). With `c1cc(-c2ccncc2)ccn1`, the result was inactive. Regarding `Cc1nc(C)nc(N2C[C@@H](C)N(c3ccnc([C@@H](C)O)n3)[C@@H](C)C2)n1`, the result was inactive. For `Cc1cccc([N+](=O)[O-])c1C`, the call was inactive.

As for `Cc1oc(-c2ccccc2)nc1CCOc1cccc2c1ccn2CCC(=O)O`, the compound was called inactive. As to `CCOC(=O)CCC(=O)OCC`, the call was inactive. As for `CN[C@H]1CC[C@@H](c2ccc(Cl)c(Cl)c2)c2ccc(S(N)(=O)=O)cc21`, the AC50 was 12.6 µM (active). On to `NC(=O)Cn1c(=O)cc(CCN2CCN(c3nccc4sccc34)CC2)c2ccc(F)cc21`, for which the concentration at half-maximal activity (AC50) is 78.1 µM (active). Turning to `CCCCCC(=O)O`, the result was inactive. With `Cc1ccc(C)c(O)c1C`, the compound was classed as inactive. Still for that read-out and setting: the same measure for `CC=Cc1ccc(O)c(OC)c1`: “inactive”. On the same count and under the same terms, the same measure for `CCCCN(CCCC)CCCC`: “inactive”; for `C=CCc1ccc(O)c(OC)c1`: “inactive”.

Regarding `CCCCCCCCCCCCCO`, the outcome was inactive. Regarding `CC(CO)OC(C)CO` (stereo unspecified) (tested in a mixture with another compound), the result was inactive.

Read-out in the next experiment: ABC Transporter (ABCB11), ABCB11 (gene 8647)
Nature of the experiment: LTEA_HepaRG_ABCB11: Life Technologies and Expression Analysis (LTEA) Assay for ABC Transporter (ABCB11) using HepaRG (AID 2283463). The note with it: mRNA level, 48 h; actives raise or lower the signal. The gist of the method: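 ABCB11 transcript levels quantified by TaqMan qRT-PCR against three housekeeping genes after 48 h chemical exposure of HepaRG cultures. Concentrations up to 100 uM in half-log steps, 0.5% DMSO vehicle; both induction and suppression scored.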
With `CNCc1cc(F)ccc1Oc1ccc(Cl)c(Cl)c1`, the call was inactive. On to `C[Si]1(C)O[Si](C)(C)O[Si](C)(C)O[Si](C)(C)O1`, for which the result was inactive. With `COCCOCCOC`, the AC50 was 0.922 µM (active). In the case of `COC(=O)c1ccc(O)cc1`, the compound was called inactive.

For `O=C(O)CCCCC(=O)O`, the compound was called inactive. Turning to `Cc1cc(=O)[nH]c(=S)[nH]1`, the call was inactive. In the case of `Cc1nc(-c2ccc3c(c2)CCN(CCC2CCC(NC(=O)/C=C/c4ccc(F)cc4)CC2)CC3)no1` (stereo unspecified), the compound was classed as inactive. `CC1=C(/C=C/C(C)=C/C=C/C(C)=C/CO)C(C)(C)CCC1`: the compound was classed as inactive.

As for `CC(=O)OC/C=C(\C)CCC=C(C)C`, the compound was classed as inactive.

Turning to `COc1ccc(C)cc1N`, the outcome was inactive.

Regarding `OC[C@@H](O)[C@@H](O)[C@H](O)[C@H](O)CO`, the compound was classed as inactive.

For `NS(=O)(=O)c1cc2c(cc1Cl)NCNS2(=O)=O`, the compound was classed as inactive. For the compound `NCCO`, the compound was called inactive.

Regarding `COc1ccc(S(=O)(=O)N2C(=O)[C@@](c3ccccc3OC)(N3C[C@H](O)C[C@H]3C(=O)N(C)C)c3cc(Cl)ccc32)c(OC)c1`, the concentration at half-maximal activity (AC50) is 14.9 µM (active). Regarding `Cc1nc(C)nc(N2C[C@@H](C)N(c3ccnc([C@@H](C)O)n3)[C@@H](C)C2)n1`, the compound was called inactive. Take `Cc1cccc([N+](=O)[O-])c1C`: the compound was classed as inactive. `Cc1oc(-c2ccccc2)nc1CCOc1cccc2c1ccn2CCC(=O)O`: the half-maximal activity concentration (AC50) is 93.7 µM (active). For the compound `CCOC(=O)CCC(=O)OCC`, the outcome was inactive. In the case of `CN[C@H]1CC[C@@H](c2ccc(Cl)c(Cl)c2)c2ccc(S(N)(=O)=O)cc21`, the AC50 is 15.8 µM (active). In the case of `NC(=O)Cn1c(=O)cc(CCN2CCN(c3nccc4sccc34)CC2)c2ccc(F)cc21`, the result was inactive.

`CCCCCC(=O)O`: the outcome was inactive. `Cc1ccc(C)c(O)c1C`: the result was inactive. Regarding `CC=Cc1ccc(O)c(OC)c1`, the call was inactive. On to `CCCCN(CCCC)CCCC`, for which the result was inactive. Still for that read-out and setting: with `C=CCc1ccc(O)c(OC)c1` the entry was “inactive”. For `CCCCCCCCCCCCCO`, the compound was classed as inactive. `CC(CO)OC(C)CO` (stereo unspecified) (tested in a mixture with another compound): the call was inactive.
